Screening results deposited in PubChem by National Center for Advancing Translational Sciences (NCATS).
SmPrx2 inh – Schistosoma mansoni Prx2 inhibition | AID 448 | 0.07% of 65,000 active | Potency, µM | S. mansoni Prx2 activity coupled to TGR/GSH (TGR is thioredoxin glutathione reductase), NADPH fluorescence loss, qHTS
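Coupled assay in which S. mansoni TGR passes NADPH reducing equivalents via glutathione to Prx2, which reduces H2O2. Compounds were preincubated 15 min at room temperature with 25 nM TGR/50 nM Prx2 mix. Kinetic NADPH fluorescence loss (ex 365/em 450 nm) was monitored.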
LT uptake inh – blocks cellular internalization of anthrax lethal toxin; Cells, anthrax lethal toxin internalization, FRET ratio (460/530); Potency, µM (highest dose often 40 µM), for inactives: at the highest dose activity change, negative = inhibition, most hits filed as inhibitors; 0.67% of 70,000 active; AID 912; note: % is set by controls: 0 for no effect and ±100 for the full control effect; nearly all actives have a fitted effect of over 50% in size
AmpC inh det – blocks E. coli AmpC beta-lactamase in presence of detergent; P00811; purified AmpC, nitrocefin hydrolysis with detergent; Potency, µM (doses to about 28.7 µM), for inactives: top-dose activity change, negative = inhibition; 0.09% of 71,000 active; AID 584; active = well fitted curve in the direction sought with a large enough effect; inconclusive = small, poorly fitted or top-dose-only effect; note: % is set by controls: 0 for no effect and ±100 for the full control effect
Target sequence (P00811 whole entry, looked up): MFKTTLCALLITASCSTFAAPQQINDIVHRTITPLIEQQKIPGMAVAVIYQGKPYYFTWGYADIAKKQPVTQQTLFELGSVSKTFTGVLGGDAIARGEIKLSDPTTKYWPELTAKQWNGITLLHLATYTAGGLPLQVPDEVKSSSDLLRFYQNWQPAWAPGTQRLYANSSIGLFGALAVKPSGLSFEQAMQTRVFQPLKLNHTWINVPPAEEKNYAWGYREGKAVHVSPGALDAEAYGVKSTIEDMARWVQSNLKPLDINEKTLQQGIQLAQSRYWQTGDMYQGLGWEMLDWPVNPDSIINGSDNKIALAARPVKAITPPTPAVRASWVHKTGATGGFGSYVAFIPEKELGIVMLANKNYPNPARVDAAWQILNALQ
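E. coli AmpC (5.3 nM) in 20 mM phosphate pH 7.0 with 0.01% Triton X-100, preincubated 15 min RT with compound; nitrocefin (2 uL of 800 uM stock) hydrolysis followed by 480 nm absorbance every 20 s over 4 min.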
AmpC inh no det – inhibitors of E. coli AmpC beta-lactamase without detergent; P00811; AmpC nitrocefin hydrolysis, absorbance 480 nm, no detergent; Potency, µM (titrated, usually from 28.7 µM), inactives show at the top dose activity change, negative = inhibition; 1.8% of 71,000 active; AID 585; note: % of control where 0% means no effect
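Enzyme, pH 7.0 phosphate. Compound titrations were pre-incubated with AmpC for 15 min at room temperature before nitrocefin (stock 800 uM) addition; product formation was recorded at 480 nm every 20 s for 4 min.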
* = called active by the depositor; ? = inconclusive; . = no result given; [ ] = another dose, or the depositor's remark. This is a sample that favours compounds with a hit; in the whole collection about 2.4% have one here. Unless noted, calls come from the whole dose curve. Potency is the fitted concentration of half-maximal effect.

SMILES	SmPrx2 inh	LT uptake inh	AmpC inh det	AmpC inh no det
Cc1ccc(N2C(=O)c3ccccc3C2O)nc1 (configuration not stated)	>57	14%	12%	4µM*[single pt active]
CCc1ccc(NC(=O)NCCN2CCc3ccccc3C2)cc1	>57	-22%	-2%	13%
CCOC(=O)C1CCCN(c2ncnc3c2oc2ccccc23)C1 (configuration not stated)	>57	6%	-1%	69%
O=C(O)c1cccc([As]=[As]c2cccc(C(=O)O)c2)c1 (configuration not stated)	0.25*	?	0%[5.75 µM]	4%[5.75 µM]
CN1C(=O)CC(N2CCC(c3nc4ccccc4[nH]3)CC2)C1=O (configuration not stated)	>57	-3%	13%	4µM*[single pt active]
COc1cccc([C@@H]2Oc3ccc(OC)cc3/C(=N/OC[C@@H](O)COCc3ccco3)[C@@H]2O)c1	.	2%[8 µM]	.	.
COc1ccc(CC(=O)Nc2cccc(-c3nnc(-c4ccc(C)cc4)o3)c2)cc1OC	>57	3.2µM*	-4%	76%
Cc1ccc(C2CC(=O)N3CN(c4ccc(Br)cc4)CSC3=C2C#N)o1 (configuration not stated)	>57	?	-6%	13µM*[single pt active]
O=C(c1ccncc1)N1CCC2(CCCN(c3ccccn3)C2)CC1	>57	9%	-3%	62%
CC(C)CC(=O)N1CCN(Cc2cccc(F)c2)CC1	.	-2%	14%	46%
CCOC(=O)c1c(NC(=O)c2cc(C3CC3)on2)sc(C(C)=O)c1C	>57	1%	5%	-20%
COc1cccc2cc(C(=O)n3ccc(C)n3)c(=O)oc12	>57	-9%	10µM*	10µM*
CC(=O)Cc1nsc(NC(=O)c2cc(-c3cccc(C(F)(F)F)c3)oc2C)n1	>57	-14%	-3%	16µM*[single pt active]
Cc1c([C@@H](C)[C@H]2NC[C@H](C)C[C@@H]2O)ccc2c1C[C@@H]1[C@H]2CC=C2C[C@@H](O)CC[C@@]21C	>57	8%[8 µM]	-2%[5.75 µM]	-2%[5.75 µM]
Cn1c(C(=O)N2CCN(C3CCCCC3)CC2)cc2c(=O)n(C)c3ccccc3c21	>57	-6%	13%	4µM*[single pt active]
Cn1c(=O)c(=O)n(C)c2cc(S(=O)(=O)CCC(=O)N3CCOCC3)ccc21	>57	-10%	12%	4µM*[single pt active]
CCCCNc1nc(C)nc2c1nc(-c1ccccc1)n2C(C)CCCN(CC)CC (configuration not stated)	.	-16%	10%	103%
C=CCN1CCc2c(cc(O)c(O)c2Cl)C(c2cccc(C)c2)C1 (configuration not stated)	.	-7%	.	.
COc1ccc(-c2cnn(-c3ccccc3)c2N)cc1OC	.	-5%	0%	-5%
N#C[C@@H](Cc1ccc(O)c(O)c1)C(=O)N1CCc2ccccc21	>57	-1%	-1%	-16%
N#CCCn1c(=O)c(-c2cccc(C#N)c2)nc2cnc(N3CCOCC3)nc21	>57	?	1%	12%
Cc1ccc(-c2nc(CS(=O)CC(=O)NCCN3CCOCC3)c(C)o2)cc1 (configuration not stated)	>57	-4%	7%	4µM*[single pt active]
CCCC(=O)Nc1ccc(OC[C@@H](O)CNC(C)C)c(C(C)=O)c1	>57	-8%[3.58 µM]	1%[12.8 µM]	-7%[12.8 µM]
O=c1oc2ccccc2n1Cc1ccccc1Cl	>57	?	14%	4µM*
CCN(CC)C(=O)N[C@@H]1C=C2c3cccc4[nH]cc(c34)C[C@@H]2N(C)C1	>57	-15%	-2%	15%
SMILES	SmPrx2 inh	LT uptake inh	AmpC inh det	AmpC inh no det
CC[C@@H]1CN2CC[C@@H]1C[C@H]2[C@@H](O)c1ccnc2ccc(OC)cc12	>57	?	-2%	-9%
CSc1cccc(NC(=O)c2nnn(Cc3ccccc3)c2N)c1	>57	?	-2%	-16%
O=C(Cn1c(-c2ccccc2)noc1=O)Nc1ccc(S(=O)(=O)N2CCOCC2)cc1	>57	-5%	-8%	19%
O=C1c2ccccc2C(Nc2ccc(Cl)cn2)N1c1cccnc1 (configuration not stated)	>57	-12%	12%	4µM*[single pt active]
COc1cccc(-c2nn(C)c3sc(C(=O)NCc4ccco4)cc23)c1	>57	-12%	-7%	49%
COc1ccc2c(c1)c(CCN1CCOCC1)c(C)n2C(=O)c1cccc(Cl)c1Cl	.	13µM*	.	.
O=c1c(-c2nc3ccccc3o2)c2oc3ccccc3n2c2ccccc12	>57	13µM*	-5%	48%
NC(=O)CCCCn1ccc(NC(N)=NCC(F)(F)F)n1	>57	-7%	0%	17%
COc1ccc(C(=O)Nc2cccc(C)c2)cc1S(=O)(=O)N1CCOCC1	>57	15%	-2%	60%
CCOC(=O)CCS(=O)(=O)c1nc(-c2ccccc2)cc(C(F)(F)F)n1	>57	?	1%	16%
O=C(Cn1ncc2c(=O)oc3ccccc3c21)N1CCC(N2CCCCC2)CC1	>57	-13%	10%	3.2µM*[single pt active]
COc1cccc(C2CC(c3ccccc3)Nc3ncnn32)c1 (configuration not stated)	>57	-29%	-1%	23%
CC(C)(C)n1nc2c(c1NC(=O)COc1ccc(Cl)cc1)CSC2	>57	?	-2%	13µM*
c1ccc2c(c1)c1c3n2CCNC3CCC1 (configuration not stated)	>57	?	-4%	11%
Cc1nc(N2CCOCC2)c2nc(-c3ccccc3)n(CC3CCN(C)CC3)c2n1	.	-1%	9%	25%
Oc1ccc(Br)cc1/C=N/n1cnc2ccccc21	>57	-31%	0%	16µM*[single pt active]
O=C(Nc1cccc(-c2nnc(-c3ccccc3)o2)c1)c1ccc(Br)o1	?	10µM*	0%	52%
CCOC(=O)N1CCN(C(=O)C2CCCN(S(=O)(=O)c3cccnc3)C2)CC1 (configuration not stated)	>57	1%	14%	4µM*[single pt active]
COC(=O)NC(c1ccc(Cl)cc1)C(C(C)=O)C(=O)OC (configuration not stated)	.	-8%[8 µM]	.	.
O=C1C=CC2=C3c4cc(O)c(O)cc4C[C@@]3(O)COC2=C1O	>57	25µM*	-14%	16µM*
COc1ccc(S(=O)(=O)Cc2ccc(C(=O)NCc3cccnc3)o2)cc1	>57	-9%	16%	4µM*[single pt active]
O=C(c1cccs1)N1CCN(CCc2ccccc2)CC1	>57	8%	-3%	10%
CC(C)CC(=O)Nc1c2c(nn1-c1ccc(F)cc1)CSC2	>57	1%	13%	4µM*[single pt active]
CCc1c(C)nc2cc(-c3cc(OC)cc(OC)c3)nn2c1N1CCCC1	>57	13µM*	-1%	88%
O=C(O)c1ccc(NS(=O)(=O)c2ccsc2C(=O)O)cc1	.	0%	.	.
CCC(=O)n1nc(-c2ccco2)nc1SCc1ccccc1	>57	-6%	-1%	4%
